From the supplement of paper PMC6555819 come the findings set out here.

This assay has as its system PPARg homodimer (NR concentration 180 nM). The experiment in a line: PBM binding z-score (relative to random genomic background probes); higher = stronger binding; sequences stand for … in GC…GCGATTGACAGCGTAGAATGAAGG
The method in brief: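 Ligand-free nuclear receptor dimers were applied to custom Agilent 4×180K protein-binding microarrays whose double-stranded probes carried direct-repeat seeds, single-nucleotide variants, half-site ablations and random human genomic background sequences in 34-nt variable regions. Incubation lasted 1 h. Binding z-scores were computed against the random background probes from regression-normalized fluorescence.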
TGAATGAGGTTAAAGATCTGGGAACGTGGCGTCG came in with a PBM binding z-score of 0.811.
With CTCGCAAGGTCGGTTGAGGTGAGTATACGGATAA the figure was -0.181.
With CCACACAGGTGAAAGGTAACTCAGTCTGGTACGC the figure was 1.3.
As for CCTACTGCGCCAAGGTCATTGATCAGTCAAAGCA, the PBM binding z-score came to 2.68.
To TCTATTAGTTGAAGTGCAACCGACGAGTCCGTTT belongs 0.829; to AGAACGAGGGCAATGAGTAGATAGCACGGGTGGC, 0.383.
For the sequence TTGCCAAGGTGAAGGTCGTTGATCCCTCTGTAGA, the PBM binding z-score came out at 0.119.
TCTAGTTGGTCACGGAGGTCACACACGACGGGTA had a PBM binding z-score of 3.41.
In turn, ACAGACAGGTTAGTGAAGGTAACTCAGCTGGACG had a PBM binding z-score of 0.573.
The sequence GCGATTGGGGCAAAGCAGGTTACCATAAGGTTGG returned a PBM binding z-score of 0.213.
As for ATCTCTAGGTAAGACTCCGTTCAGTGAAGAACGC, the PBM binding z-score was found to be 1.16.
With CCGACTGGGCCACGAAAGGTCATTGATTCAGTGA the figure was 2.39; with AATACAGGGTCATTGTAGGCCAGAGTACGCACAG, 2.91.
TTACCAAGGTGAGCTGAGGTCGTGGATCCAACTC registered a PBM binding z-score of -0.369.
To TCTATTAGTTGATTAGGGCAACCGCAACAGCGGA belongs 0.498; to AGTCAAAGTTCATCTAGGTAACCTAAGATATGCT, 3.22; to TCAGACAGGTGAAGGTAACGCAGGTACGCAGTCG, -0.401.
Regarding AGAATGAGGTTATATGTAGATCAGGGAAGAAAGT, the PBM binding z-score was found to be 1.32.
GCTCGGAGGACAAGGTCAGAGATTTGTCCGTAGA: the PBM binding z-score came out at 0.0878.
With TCTGCTAGGTCAGTTGGTCAGGTAACGAGCTGCC the figure was 0.478.
With CCTCGGAGGACTACAGGAGGTCAGAGCTGCCAGA the figure was 0.985.
As for GGAACGACGGCAAGTTGATAGCAGAGTTTGATGG, the PBM binding z-score is -0.705.
With ATCTCTAGGTAAAGATAGTTCTGTGAATGCAAAT the figure was 0.736.
CGTCCAGGGTCAGAGAGGTCAGTGAATGCCGAGT registered a PBM binding z-score of 3.95.
In turn, TCTAGTTGGTCACGGAGGTCACACCCGACGGGTA displayed a PBM binding z-score of 2.95.
As for TCATATAGGTAAATGCTAAGTGAAAGTCCGATCT, the PBM binding z-score came to 0.521.
With TCTGCTAGGTCAGCTGGTCAGCTAACGAGCTGCC the figure was 0.0537.
As for CTACCAAGGTGAACAAGGGCGTTGATTACTATTC, the PBM binding z-score stood at 0.114.
With AGTCAAAGTTCAAGACGAGGTAACGTAAAGCACG the figure was 3.22.
To GCTGCTAGGTCAGGTTGATCAGCTAACGGGTACG belongs 0.196.
To CCTTACGGGTCAAGGTTTTAGCACGGGTGGTACG belongs 2.55.
For TGAATGAGGTTATGAGATCAGGGAACGTTGCAAA, the PBM binding z-score came to 0.328.
Regarding AGAACGAGGGCACGCTGAGTTCATAGCAGAGTAG, the PBM binding z-score was found to be 1.16.
With AGTCAAAGTTCACTAGGTAACCTAAGATTCAGCT the figure was 2.98; with GTACCAAGGTGAATAGGTCGTGGATGAGTAGGCG, 1.84.
With CTCCAAAGGTCGTGCTCAGGTGAGTATACCAAAC the figure was 2.56; with TGATATAGGTAAACAGGTGAAAGTCCGTAAGTTA, 0.911; with TCTATTAGTAGATTAGGGCAACCGAAACAGCGGA, 0.0523.
As to CGTCCAAGGTCATAGGAGGTCAGTGAGGACAGAT, the PBM binding z-score was found to be 5.73.
Sequence TCTCGGAGGACACGGAAGGTCAGAGCTCGACATC had a PBM binding z-score of 1.27.
